Screening results deposited in PubChem BioAssay by National Center for Advancing Translational Sciences (NCATS).
Sampled rows, rich in hits. Any-hit rate of the full collection: about 1.7%.
TrxR1 substrate: qHTS Assay for Substrates of Mammalian Selenoprotein Thioredoxin Reductase 1 (TrxR1): qHTS; Thioredoxin reductase 1, cytoplasmic (Rattus norvegicus), O89049; purified TrxR1 substrate turnover, NADPH consumption readout; Potency, µM (doses to about 114 µM); 390,000 tested, 0.01% active; AID 588456, 2011; further: nearly all actives have a fitted effect of over 50% in size
Target sequence (O89049 whole entry, looked up): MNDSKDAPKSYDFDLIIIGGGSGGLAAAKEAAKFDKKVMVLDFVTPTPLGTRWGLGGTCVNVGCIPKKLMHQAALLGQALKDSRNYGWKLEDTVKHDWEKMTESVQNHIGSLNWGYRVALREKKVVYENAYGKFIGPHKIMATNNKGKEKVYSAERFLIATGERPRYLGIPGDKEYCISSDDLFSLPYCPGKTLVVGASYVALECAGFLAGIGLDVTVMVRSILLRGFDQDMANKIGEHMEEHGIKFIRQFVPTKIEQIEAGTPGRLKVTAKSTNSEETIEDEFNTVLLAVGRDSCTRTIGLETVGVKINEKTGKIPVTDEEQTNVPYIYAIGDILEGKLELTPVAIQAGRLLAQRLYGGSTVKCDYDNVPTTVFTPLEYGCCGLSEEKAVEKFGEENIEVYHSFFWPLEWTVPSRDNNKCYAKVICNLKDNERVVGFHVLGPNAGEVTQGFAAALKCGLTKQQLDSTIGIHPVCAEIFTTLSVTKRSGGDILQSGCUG
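Rat TrxR1, dispensed at 90 nM, was prereduced with 400 uM NADPH (final) for 5 min at ~22 deg C, then incubated with compound 15 min before 400 uM selenite. A first-read NADPH fluorescence drop versus no-compound background flagged substrates.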
rTrxR1 inhibitor: qHTS Assay for Inhibitors of Mammalian Selenoprotein Thioredoxin Reductase 1 (TrxR1): qHTS | Potency, µM (top dose mostly 114 µM), actives largely listed as inhibitors | recombinant rTrxR1, NADPH fluorescence consumption, selenite substrate | 390,000 tested, 1% active; further: nearly all actives have a fitted effect of over 65% in size
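Rat TrxR1 (90 nM in the dispensed reagent) was pre-reduced with 400 uM NADPH for 5 min at room temperature, then incubated with compound for 15 min. After 400 uM selenite was added, NADPH fluorescence (Ex 340/Em 450 nm) was followed for 8 min.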
Apoferritin bind: qHTS Assay for Identification of Novel General Anesthetics; apoferritin/1-aminoanthracene competitive binding, fluorescence; Potency, µM (top dose mostly 77.5 µM), most hits filed as inhibitors; 350,000 tested, 0.074% active; Ferritin light chain (Equus caballus), P02791; further: nearly all actives have a fitted effect of over 20% in size
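Concentration-response curves derived by four-parameter Hill fitting of normalized fluorescence, where compounds displaced 1-AMA from 10 uM horse apoferritin following a brief 10 min room-temperature incubation; propofol titration acted as positive control.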
mIDH1 inhibitor: qHTS for Inhibitors of mutant isocitrate dehydrogenase 1 (IDH1): qHTS; Isocitrate dehydrogenase [NADP] cytoplasmic (Homo sapiens), O75874; IDH1-R132H enzyme, NADPH consumption, diaphorase/resazurin fluorescence; AID 602179, 2012; 390,000 tested, 0.093% active; Potency, µM (series often up to 76.6 µM), actives largely listed as inhibitors; further: nearly all actives have a fitted effect of over 65% in size
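IDH1-R132H (0.5 ug/mL dispensed) in pH 7.5 Tris buffer was preincubated 30 min with compound, then given a substrate mix of 0.016 mM NADPH and 2 mM alpha-KG for 80 min at room temperature; remaining NADPH was read by diaphorase/resazurin fluorescence.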
ALOX12 inh: Primary qHTS assay for inhibitors of human arachidonate 12S-lipoxygenase (ALOX12): Round 2; Polyunsaturated fatty acid lipoxygenase ALOX12 (Homo sapiens), P18054; purified 12hLO, xylenol orange hydroperoxide absorbance; Potency, µM (doses to about 108 µM), hits mostly inhibitors; 580,000 tested, 1.1% active
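Hydroperoxide product was detected by ferrous iron/xylenol orange as the 573 to 405 nm absorbance ratio. Arachidonic acid at 40 uM (final) was turned over for 30 min at room temperature by 150 nM human 12hLO, pH 7.0 Hepes buffer, after 15 min compound preincubation.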
GRP78 ERSR act: qHTS for Inducers of the Endoplasmic Reticulum Stress Response (ERSR) in Human Glioma: qHTS; Potency, µM, hits mostly activators; U87-MG GRP78 promoter luciferase reporter, 16 h; 420,000 tested, 0.02% active; further: series mostly up to about 76 µM; nearly all actives have a fitted effect of over 35% in size
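Stably transfected U87-MG glioma cells carrying a GRP78-based luciferase sensor; 16 h compound incubation. Luminescence end-point read 10 min after Bright-Glo addition at room temperature.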
A number is an active result; . = inactive; ? = inconclusive; / = no result shown; ! = not active in a repeat. The call rests on the fitted dose curve; in most records, active means well fitted curve in the direction sought with a large enough effect; inconclusive means small, poorly fitted or top-dose-only effect, or another doubt; inactive means no such curve, though single readings can be large; an effect the other way counts as inactive or inconclusive.

SMILES	TrxR1 substrate	rTrxR1 inhibitor	Apoferritin bind	mIDH1 inhibitor	ALOX12 inh	GRP78 ERSR act
Cc1ccc(-c2cc(C(=O)NCCCn3ccnc3)c3cc(Br)ccc3n2)o1	.	14.1µM	.	.	/	.
Cc1cccc(C)c1NC(=O)c1nc(S(=O)(=O)Cc2ccccc2F)ncc1Cl	.	4.47µM	/	/	/	.
C#CCN1C(=O)C(O)(CC(=O)/C=C/C=C/c2ccccc2)c2ccccc21 (centres undefined)	.	28µM	.	.	.	.
CC(/C=N/n1c(-c2ccncc2)n[nH]c1=S)=C\c1ccco1	.	50µM	.	.	7.1µM	.
COc1ccc2c(C)c(CC(=O)N3CCN(C(=O)C4COc5ccccc5O4)CC3)c(=O)oc2c1C (centres undefined)	.	.	.	.	.	.
COC(=O)c1ccc(CCc2cc(O)ccc2O)cc1	.	56µM	/	.	/	.
O=C(CN(Cc1ccc(Br)cc1)S(=O)(=O)c1ccccc1)NCc1cccnc1	.	.	.	.	.	.
CC(C)c1ccc(NC(=O)C2CC2c2ccccc2)cc1 (centres undefined)	.	.	35µM	.	?	.
CN(C)c1ccc(/C=C2\C=Cc3ccccc32)cc1	.	.	/	/	/	.
O=C(O)c1cc(-c2ccco2)nc2ccccc12	.	?	.	.	7.08µM	.
O=C(O)CN1C(=O)/C(=C\c2cc(Br)ccc2OCc2ccc(Cl)cc2)SC1=S	.	?	.	?	20µM	.
CC(C)COc1ccc(C(=O)CCN2CCCCC2)cc1	.	1.4µM	?	.	.	.
COc1ncc2nc(CCc3ccccc3)c(=O)n(Cc3cccs3)c2n1	/	/	/	/	?	.
Cc1cc(/C=C2\SC(=S)NC2=O)c(C)[nH]1	.	?	.	.	?	.
CC(c1ccccc1)C1CC(=O)N(Cc2ccco2)C1=O (centres undefined)	.	40µM	.	.	.	.
COc1ccc(/C=C2/SC(=S)N(CC(=O)O)C2=O)cc1OCc1ccc(Cl)cc1	.	.	.	.	.	.
CCOc1ccc(CCNC(=O)/C=C/c2ccco2)cc1OCC	.	20µM	.	.	?	.
CN(C)CCC(=O)c1ccc2c(c1)OCO2	.	0.32µM	.	.	?	.
CC(=O)N1CCN(C(=O)c2cc(-c3ccco3)nc3ccccc23)CC1	/	/	/	/	.	/
Cn1cccc1C(=O)N1CC(Oc2cccc(-c3nc(-c4ccccc4)no3)c2)C1	/	/	/	/	.	/
COc1ccccc1C(=O)Nc1ccc2oc(-c3ccccc3)cc(=O)c2c1	/	/	/	/	.	/
COc1ccc2oc3c(ccc[n+]3C)c(=O)c2c1	/	/	/	/	13µM	.
Cc1ccc2nc(-c3ccco3)cc(C(=O)O)c2c1	/	/	/	/	7.94µM!	/
CN(C)C(=S)Nc1ccc([N+](=O)[O-])cc1	.	.	.	.	.	.
Cc1cc2ncc(C(=O)N3CCC(N4CCCC4)CC3)cn2n1	/	/	/	/	.	/
CCOC(=O)c1c(C)oc2ccc(OCC(=O)OC)cc12	/	/	/	/	.	/
O=S(=O)(/C(=C\c1ccc(C(F)(F)F)cc1)c1nc2ccccc2[nH]1)c1ccccc1	.	4.5µM	/	.	/	.
Cc1ccc2c(CSc3nnc(NCC(C)C)s3)cc(=O)oc2c1	/	/	/	/	17.8µM	/
CCCCC1C(=O)N(c2ccccc2)N(c2ccc(O)cc2)C1=O (centres undefined)	.	7.94µM	.	.	?	.
